“And” between values parts separate entries of the source, which are not always exact repeats. Equal entries are not always repeated. Out of some 320,000 compounds screened, about 22,000 (6.9%) were called active. Another 27% or so got no clear call; they are omitted. Calls follow the shape of the dose curve; as a rule, active = well fitted inhibition curve with a large enough effect; inconclusive = small, poorly fitted or top-dose-only effect, or another doubt; inactive = no such curve, though single readings can be large or run the other way. The full list was thinned out, with actives kept by preference. The source holds several records for some structures; these can differ, active in one and inactive in another.
Test: Primary qHTS for delayed death inhibitors of the malarial parasite plastid, 96 hour incubation
Details: P. falciparum luciferase reporter growth; series mostly up to 28.7 µM; activity change, negative = inhibition: at the top concentration
Excerpt: The goal of this screen is to discover new antimalarial compounds that act by inhibiting the development of the apicoplast in the malarial parasite Plasmodium falciparum. The biochemical processes that make this organelle essential for erythrocytic stage parasites are not well understood. However, antibiotics such as azithromycin and tetracycline, which target the apicoplast translational machinery, have a potent antimalarial effect.
We have developed a cell-based assay that measures parasite growth based on the expression of an integrated copy of a firefly luciferase reporter. To detect small molecules that cause this "delayed death" phenotype, erythrocytes infected with the luciferase-expressing parasites were incubated with compounds for either one or two generations, corresponding to 48 and 96 hours, respectively. Compounds that inhibit parasite growth in the second generation, but not the first, should be enriched in antimalarials that target the apicoplast. Growth inhibition is detected by a decrease in luciferase activity.
Assay Provider: David Fidock and Eric Ekland, Columbia University
Keywords: NIH Roadmap, MLPCN, MLI, MLSMR, qHTS, NCGC, qHTS, malaria, luciferase, viability
Four microliters of infected erythrocytes (2% hematocrit, 0.05% parasitemia final concentration) in culture medium were dispensed and the plates incubated for 96 hours at 37 C in 5% CO2. Two microliters of luciferase detection reagent was added and luminescence was detected by a ViewLux (PerkinElmer) reader.
% is scaled to controls: 0 for no effect and ±100 for the full control effect; potency is read from the fitted curve at half-maximal effect.

Compound	activity change, negative = inhibition	Potency
Cn1cc(CCC(=O)N2CCCC(C(=O)c3ccc(C(C)(C)C)cc3)C2)cn1 (configuration not stated)	0.855% (inactive)	
CCOc1ccccc1NC(=O)Cn1ncc2ccc([N+](=O)[O-])cc21	0.0479% (inactive)	
O=C(Nc1ccc(F)cc1)C1CCN(C(=O)c2ccc([N+](=O)[O-])cc2)CC1	31.7% [at 5.75 µM] (inactive)	
COc1cccc(CNC(=O)C2CCN(S(=O)(=O)c3cccc4cccnc34)CC2)c1	13.2% (inactive)	
N[C@@H](Cc1ccccc1)C(=O)N1CCOCC1	79.6% (inactive)	
CC(CN1CCC(n2nccc2NC(=O)C2CCCC2)CC1)c1ccccc1 (configuration not stated)		9.28 µM (active)
COc1cc2c(cc1OC)C(C(=O)NCc1ccco1)C1c3ccccc3CCN1C2=O (configuration not stated)		3.29 µM (active)
COc1ccc(S(=O)(=O)N2CCOCC2)cc1NC(=O)Cc1c(F)cccc1Cl	-12.3% (inactive)	
Nc1cc(N2CCCCCC2)c2nonc2c1[N+](=O)[O-]	-10.3% (inactive)	
CNS(=O)(=O)c1cccc(C(=O)OCC(=O)N2c3ccccc3NC(=O)C2(C)C)c1	-26.3% (inactive)	
COc1ccc(CCNC(=O)C2CCCN2C(=O)Nc2ccccc2)cc1OC (configuration not stated)	-9.5% (inactive)	
COCCNc1ccc(-c2n[nH]c(=O)c3ccccc23)cc1[N+](=O)[O-]	28.5% (inactive)	
Cc1cccc(NC(=O)CCN2CC(C)CC(C)C2)c1 (configuration not stated)	30.9% (inactive)	
Cc1ccc(C)c(NS(=O)(=O)c2c(C)[nH]c(C)c2C(=O)N2CCCCC2)c1	29.7% (inactive)	
CN(C(=O)CSc1nnc(-c2ccc3c(c2)OCO3)o1)C1CCS(=O)(=O)C1 (configuration not stated)	-13.6% (inactive)	
COc1ccc(NS(=O)(=O)c2cccc(C(=O)NCCc3ccc(S(N)(=O)=O)cc3)c2)cc1	-29.3% (inactive)	
C=CCN1C(=O)C(O)(CC(=O)c2ccc(Cl)cc2)c2ccccc21 (configuration not stated)		14.7 µM (active)
CCC(CC)C(=O)Nc1c2c(nn1-c1ccc(C)cc1)CS(=O)(=O)C2	-17.7% (inactive)	
O=C(CCc1nnc2ccc(NCc3ccccc3Cl)nn12)NCC1CCN(C2CCCC2)C1 (configuration not stated)		5.22 µM (active)
Cc1cc(=O)n2nc(N3CCC(C(=O)Nc4c(F)c(F)c(F)c(F)c4F)CC3)sc2n1		4.15 µM (active)
CCOC(=O)c1c(-c2ccc(C)cc2)csc1/N=C(\C)C1=C(O)c2ccccc2C1=O	-6.18% (inactive)	
NC(=O)C(Cc1ccccc1)NC(=O)C12CC3CC(CC(C3)C1)C2 (configuration not stated)	11.1% (inactive)	
O=C(c1ccco1)N1CCN(C(=O)C2CC(c3ccc(F)cc3)=NO2)CC1 (configuration not stated)		7.38 µM (active)
O=C(CN1C(=O)c2cccnc2Oc2ccc(Cl)cc21)Nc1ccc(F)cc1	68.1% (inactive)	
Cn1c(CC(=O)Nc2ccc(F)cc2)nnc1SCC(=O)NC1CCCCC1	-8.17% (inactive)	
CCSc1nc(O)c(C(c2cccc(OC)c2)c2c(O)nc(SCC)[nH]c2=O)c(=O)[nH]1	5.94% (inactive)	

Compound	activity change, negative = inhibition	Potency
COc1cccc(N2CC(NC(=O)c3ccc4ccccc4c3)CC2=O)c1 (configuration not stated)	-1.39% (inactive)	
COc1cc2ccccc2cc1C(=O)Nc1ccc(S(=O)(=O)Nc2cc(C)on2)cc1	64.4% (inactive)	
O=C(NCc1cccnc1)c1cn(-c2ccccc2)nc1-c1cccs1	11.5% (inactive)	
Cc1ccccc1C1CC(c2cccs2)=NN1S(C)(=O)=O (configuration not stated)	-23.6% (inactive)	
CC(=O)c1ccc(N2CCN(CC(O)c3ccccc3)CC2)cc1 (configuration not stated)	7.18% (inactive)	
CCOc1ccccc1OCCCNCc1ccccc1	28.2% (inactive)	
CCCCn1c(N)c(N(CC(C)C)C(=O)c2cccc(S(=O)(=O)N3CC(C)OC(C)C3)c2)c(=O)[nH]c1=O (configuration not stated)	-20.2% (inactive)	
O=C(O)C(c1ccccc1)C1(O)CCCCC1 (configuration not stated)	37.9% (inactive)	
CCc1ccc(N2CC(C(=O)Nc3ccc(S(=O)(=O)Nc4nccs4)cc3)CC2=O)cc1 (configuration not stated)	19.7% (inactive)	
CC(=O)N(CC(O)CO)c1c(I)c(C(=O)NCC(O)CO)c(I)c(C(=O)NCC(O)CO)c1I (configuration not stated)		inactive and 13.5 µM (active)
O=C(O)c1ccc(NC(=O)c2cn(-c3ccccc3)nc2-c2ccc(Cl)cc2)cc1	47.7% (inactive)	
Cn1c(N2CCOCC2)c(C=O)c2ccccc21	4.33% (inactive)	
CCCCN(C)CCCNC(=O)c1cc(-c2cccs2)nc2ccccc12	-14% (inactive)	
c1ccc(-c2cnc(CN3CCN(c4ccccc4)CC3)o2)cc1	32% (inactive)	
CCOC(=O)N1CCN(CC(=O)Nc2ccc(F)cc2)CC1	232% (inactive)	
CCOC(=O)c1nnn(-c2nc(OC)nc(N(C)C)n2)c1-c1ccccc1		2.33 µM (active)
COc1cccc2cc(C(=O)N3CCN(C(=O)c4ccccc4)CC3)c(=O)oc12	6.51% (inactive)	
COc1ccc(-n2c(O)c(C=NCC(c3ccco3)N3CCCC3)c3ccccc3c2=O)cc1OC (configuration not stated)		10.4 µM (active)
Cn1nc(C(F)(F)F)c(C(=O)Nc2cccc(C(F)(F)F)c2)c1SCc1ccc(Cl)cc1		2.62 µM (active)
CCCCNC(=O)c1ccc(-n2c(=S)[nH]c3ccccc3c2=O)cc1	49.1% (inactive)	
Cc1ccccc1OCC(=O)Nc1nc(C)c(C(=O)N(C)C)s1	14.9% (inactive)	
Cc1c(CC(=O)NCCCCCC(=O)O)c(=O)oc2cc3occ(-c4ccccc4)c3cc12	-27.6% (inactive)	
CCOC(=O)c1c(N=CN(C)C)c(C#N)c2n1CCCC2	40.2% (inactive)	
Cc1cccn2c(=O)c(C=O)c(Nc3ccc(S(N)(=O)=O)cc3)nc12		5.86 µM (active)
COc1cc(/C=N/Nc2nc3ccccc3s2)ccc1O	155% (inactive)	
Cn1c(=O)c2c(nc(SCCNS(=O)(=O)c3ccccc3)n2C)n(C)c1=O		14.7 µM (active)

— PubChem BioAssay AID504834 (National Center for Advancing Translational Sciences (NCATS), 2011)
